Assay results: PubChem BioAssay (NCI)
This is part of a sample that, as a whole, favours compounds with a hit. Of some 83,000 tested, about 20% had one in any assay.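 A percent growth of 40 corresponds to 60% growth inhibition; 0 means no net growth; -100 means all cells died. Active threshold: below 10.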 A number with no mark means an inactive call. Active and inactive are the calls of the source.

Experiments:
Experiment in all cases: NCI-60 one-dose screen, 48 h (100 = growth as untreated, 0 = no growth, -100 = all killed)
Conditions in all cases: 10 µM unless noted
[1] = test system: RPMI-8226 leukemia
[2] = test system: OVCAR-8 ovarian
[3] = test system: OVCAR-5 ovarian
[4] = test system: OVCAR-4 ovarian
[5] = test system: SK-OV-3 ovarian
[6] = test system: IGROV1 ovarian
[7] = test system: OVCAR-3 ovarian
[8] = test system: HS 578T breast
[9] = test system: NCI/ADR-RES ovarian
[10] = test system: SR leukemia

SMILES	growth [1]	growth [2]	growth [3]	growth [4]	growth [5]	growth [6]	growth [7]	growth [8]	growth [9]	growth [10]
Nc1ccc(S(=O)(=O)Nc2cc(F)cc(F)c2)cc1	106%	102%	55.5%	101%	104%	-22% (active)	111%	92.7%	–	–
COc1ccc(-c2nc(Nc3nc4ccccc4[nH]3)nc(N)c2C#N)cc1	94%	103%	104%	102%	102%	59.1%	111%	129%	103%	–
N#CCc1ncc(-c2ccc(C(F)(F)F)cc2)c(NC2CCCCCC2)n1	-32% [100 µM] (active)	–	50.2% [100 µM]	42.5% [100 µM]	74.9% [100 µM]	44.9% [100 µM]	-19% [100 µM] (active)	52.7% [100 µM]	28.3% [100 µM]	-23.8% [100 µM] (active)
COc1nc(OC)nc(-c2cc(-c3cc(OC)c(OC)c(OC)c3)no2)n1	90.4%	–	115%	106%	116%	121%	116%	95.2%	98.9%	95.6%
Cc1ccc2c(c1)C(=O)CCS2	100%	–	97.5%	–	95%	104%	115%	–	111%	118%
CCCCCC(=C/c1ccccc1)/C=N/N=C(N)N	–	–	58.8%	31.7%	76.9%	-63.3% (active)	–	–	41.7%	-2.56% (active)
O=C(CCCC(=O)Nc1ccc(Cn2nnc3cc(Cl)c(Cl)cc32)cc1)Nc1ccc(CN2N=NC3C=C(Cl)C(Cl)=CC32)cc1 (centres undefined)	64.4%	–	95.8%	65.6%	86.3%	81.1%	87.7%	91.5%	83.1%	79.2%
C[C@]12CC[C@H]3[C@@H](CC[C@H]4C[C@@H](O)CC[C@@]43C)[C@@H]1CC(=O)C2	–	95.3%	94.8%	104%	118%	103%	112%	–	106%	89.8%
CC([C@H]1CC=C2C3CCC4=C[C@@H](N(C)C)CC[C@]4(C)C3CC[C@@]21C)N(C)C (some centres undefined)	–	–	86.3%	8.25% (active)	80.3%	50.8%	42%	61%	68.8%	71.5%
O=C(Nc1ccc(-n2cc(-c3ccncc3)c(-c3ccc(Cl)c(O)c3)n2)cc1)c1cc(Cl)cc(Cl)c1	–	58.5%	–	91.8%	54.9%	63%	85.6%	-14.5% (active)	54.1%	15.8%
O=C(NC1CCN(Cc2ccccc2)CC1)c1cc(-c2cccnc2)nc2ccc(Cl)cc12	47.3%	–	80.5%	70.5%	–	80.5%	94.4%	83.4%	67%	23%
CCC(C)CC(N)O (centres undefined)	111%	–	99.9%	109%	111%	118%	110%	–	109%	105%
COc1ccc(C2=NN(C(=O)c3cc(-c4ccc(C)cc4)nc4ccccc34)C(c3cc(-c4ccccc4)nn3-c3ccccc3)C2)cc1 (centres undefined)	78.1%	–	102%	93.3%	112%	98.3%	84.4%	95.8%	92.5%	89.5%
CCCCCCCCCCCCCCCCCC(=O)Nc1ccc(O)cc1	77.8%	91.3%	117%	104%	98.8%	105%	103%	104%	–	–
CC(CCN1CCN(CCC(C)CC(C)(C)C)C1CC(C)CC(C)(C)C)CC(C)(C)C (centres undefined)	76.4%	–	90.4%	98.2%	96.4%	81.7%	73.3%	112%	98.3%	5.62% (active)
CCOC(=O)c1csc(-c2ccc(COC(=O)c3ccccc3)o2)n1	111%	111%	102%	116%	107%	103%	116%	111%	109%	–
Cc1c(CN(C)C)cc(C(C)C)cc1C(C)C	94.5%	106%	115%	98.8%	112%	119%	120%	124%	104%	–
CC(=O)Nc1nc(C)c(C(=O)N/N=C/N2CCCCC2)s1	124%	103%	103%	121%	103%	9.23% (active)	128%	107%	104%	–
COc1cc(OC)c(/C=C/c2ccc3ccccc3[n+]2C)c(OC)c1	-20.9% (active)	9.25% (active)	22.3%	28.8%	27.1%	14.8%	1.43% (active)	34.4%	97.4%	–
CN1NC(c2ccccc2)NN(C)C1=O	105%	103%	109%	101%	104%	109%	112%	113%	101%	–
C=C(NC(=O)[C@H](C(C)C)N(C)c1cccc2[nH]ccc12)C(=O)OC	6.33% (active)	102%	101%	103%	101%	111%	103%	102%	108%	–
CCN(CC)CCOC(=O)c1cccnc1	91.4%	97.6%	96.4%	90.1%	96.1%	103%	107%	92%	101%	–
COC(=O)C1CC(=O)N(C(=O)Nc2ccc(Cl)cc2Cl)C1 (centres undefined)	98.9%	99.1%	101%	117%	88.4%	107%	111%	82.9%	99.6%	–
O=C(O)/C(Br)=C/c1c[nH]c2ccc(Br)cc12	114%	106%	90.6%	59.7%	171%	98.2%	105%	105%	102%	–
CC(O)C(N)=O (centres undefined)	111%	110%	101%	97.4%	110%	116%	107%	108%	118%	–
COc1ccc(-c2cc(C#N)c(NNC(C)=O)[nH]2)cc1	123%	110%	94.7%	68.8%	179%	101%	104%	107%	109%	–
COc1cc2ncnc(-n3ncc4cc(NC(=O)Nc5ccccc5)ccc43)c2cc1OC	15.6%	50.1%	24.7%	7.2% (active)	3.75% (active)	5.95% (active)	36.1%	-18.9% (active)	39.2%	–
COc1ccccc1C(=O)Nc1cccc(-c2cc(=O)c3c(OC)c(OC)c(OC)cc3o2)c1	6.75% (active)	38.7%	81.2%	59.1%	100%	42.9%	51.3%	23.6%	58.3%	–
O=C(NCCCl)Nc1nccnc1OCc1ccc(F)cc1	96.4%	101%	96.6%	104%	93.1%	107%	117%	115%	104%	–
